Assay outcomes deposited in PubChem by National Center for Advancing Translational Sciences (NCATS).
Tau fluor cs: counter-screen for tau fibril formation inhibitors. tau K18 P301L Alexa594 fluorescence, heparin fibrillization. Potency, µM (series often up to 57.7 µM), for inactives: at the highest dose activity change, negative = decrease. hit rate 0.93% among 280,000. AID 1463; further: potency means the concentration at half of the fitted maximal effect; nearly all actives have a fitted effect of over 55% in size
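Human tau K18 P301L (15 uM unlabeled, 0.24 uM Alexa 594-labeled) in 100 mM sodium acetate pH 7 with 20 uM heparin, 6 hr at 37 C. ThT 30 uM added, 1 hr ambient; Alexa 594 FP and total fluorescence read at 555/632 nm.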
Sfp PPTase inh: inhibitors of Bacillus subtilis Sfp phosphopantetheinyl transferase; Q9F4F7; Biochemical Sfp PPTase activity, qHTS; Potency, µM, for the others: largest response in the series, negative = inhibition, usual class: inhibitors; hit rate 3.5% among 310,000;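 further: the enzyme is Sfp with the accession as filed and its product quenches rhodamine fluorescence; potency means the concentration at half of the fitted maximal effect; 0% = enzyme reaction without inhibitor and -100% = no enzyme wells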
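Fluorescence-quenching assay: 15 nM Sfp-PPTase preincubated 15 min at room temperature with compound, then 5 uM rhodamine-CoA and 12.5 uM BHQ-2-labelled YbbR peptide added. Fluorescence (ex 525/em 598 nm) read at start and after 30 min; difference gives rate.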
Tau ThT inhib: tau fibrillization inhibition (ThT binding); P10636; recombinant tau K18 P301L, heparin-induced fibrillization, ThT fluorescence; Potency, µM (highest dose often 57.4 µM), for the others: at the highest dose activity, negative = inhibition, usual class: inhibitors; hit rate 2.1% among 270,000; AID 1460; further: potency means the concentration at half of the fitted maximal effect; nearly all actives have a fitted effect of over 55% in size
Target sequence (P10636 561-689 P618L limits assumed): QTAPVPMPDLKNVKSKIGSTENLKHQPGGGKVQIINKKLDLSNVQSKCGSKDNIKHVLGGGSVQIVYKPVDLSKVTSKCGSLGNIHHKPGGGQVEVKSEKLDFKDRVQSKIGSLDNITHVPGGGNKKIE
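Fibril formation assay: tau K18 P301L at 15 uM with trace Alexa 594 label, heparin inducer 20 uM, pH 7 sodium acetate buffer, 37 C for 6 hr; endpoint ThT signal.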
G9a inh: G9a (human) methyltransferase inhibition. Q96KQ7. G9a H3K9 monomethylation, AlphaScreen, 2 h. Potency, µM (doses to about 102 µM), for inactives: at the top dose activity, negative = inhibition, usual class: inhibitors. hit rate 8.8% among 350,000. AID 504332; further: potency means the concentration at half of the fitted maximal effect; nearly all actives have a fitted effect of over 75% in size
Target sequence (Q96KQ7 913-1193 limits assumed): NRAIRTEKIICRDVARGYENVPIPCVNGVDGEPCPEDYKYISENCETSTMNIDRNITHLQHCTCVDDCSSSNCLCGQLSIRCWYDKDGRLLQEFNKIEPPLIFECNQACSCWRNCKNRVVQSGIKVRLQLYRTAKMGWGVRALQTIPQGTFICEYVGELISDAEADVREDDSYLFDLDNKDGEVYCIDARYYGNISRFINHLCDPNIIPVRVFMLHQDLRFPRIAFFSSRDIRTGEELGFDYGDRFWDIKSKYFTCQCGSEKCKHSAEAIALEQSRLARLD
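Enzyme 20 nM + cpd, 15 min RT; add b-H3K9 pep 500 nM / SAM 20 uM; 2 h RT; anti-H3K9me1 Ab 0.5 ug/mL + SA donor / anti-rabbit acceptor beads 20 ug/mL each, 10 min; AlphaScreen read.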
Tau FP inhib: blocks human tau fibril formation measured by polarization; P10636; AID 1468; hit rate 0.39% among 280,000; Potency, µM (highest dose often 57.7 µM), for inactives: at the top dose activity, negative = inhibition, hits mostly inhibitors; K18 P301L tau heparin fibrillization, Alexa594 FP, 6 h; further: potency means the concentration at half of the fitted maximal effect; nearly all actives have a fitted effect of over 55% in size
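K18 P301L tau (15 uM unlabeled/0.24 uM Alexa 594-labeled, final) + compound + heparin 20 uM final; 100 mM NaOAc pH 7; 6 hr 37 C; ThT 30 uM final added, 1 hr RT; FP ex 555/em 632 nm.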
Coupling enz: counter-screen for Giardia aldolase inhibitors: coupling enzyme system; coupling enzyme system counterscreen, AmpLite Red fluorescence; activity change, negative = inhibition, % at 58.2 µM, hits read low; hit rate 0.67% among 290,000; AID 2472; in the data active means activity change below about -30%
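Activity here indicates interference with the coupling reaction, not aldolase inhibition. Compounds at 57.5 uM final met coupling enzymes for 10 min at RT; substrate and AmpLite Red detection followed, with a 525/598 nm fluorescence read after 20 min.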
* marks the source's active call; other numbers are inactive results; ? = inconclusive; . = no result given; ! = repeats disagree; [ ] = dose if it differs, or a comment. Rows were chosen to be rich in hits. Some 11% of all compounds tested hit in one or more screens of this group. Unless noted, the call rests on the fitted dose curve; in most records, active means well fitted curve in the direction sought with a large enough effect; inconclusive means small, poorly fitted or top-dose-only effect, or another doubt; inactive means no such curve, though single readings can be large; an effect the other way counts as inactive or inconclusive. Unless noted, on the % scale 0 is the no-effect control and ±100 the full control effect.

SMILES	Tau fluor cs	Sfp PPTase inh	Tau ThT inhib	G9a inh	Tau FP inhib	Coupling enz
COc1ccccc1-c1cncnc1NCCNC(C)=O	.	79µM*	.	-4%[0.501 µM]	.	0
Cc1ccc(OCC(=O)N/N=C/c2ccccc2)c([N+](=O)[O-])c1	-14%	8%	-14%	-6%	-1%	-1
Cc1ccc(N(CC(=O)NC2CCCCC2)C(=O)CNC(=O)c2ccco2)cc1C	.	17%	.	26%	.	-1
CCCCC[C@H](O)/C=C/[C@@H]1[C@@H](C/C=C\CCCC(=O)OC)[C@@H](O)C[C@H]1O	-3%	25µM*	-12%	40µM*	9%	-5
Cc1n[nH]c(=O)nc1Nc1ccc(O)cc1	-17%	-4%	-18%	79µM*	-9%	-3
O=C1CN(C(=O)CNCc2ccccc2Cl)c2ccccc2N1	-8%	?	-8%	22µM*	-9%	1
CCOc1ccc(/C=C/C(=O)Nc2sc3c(c2C(=O)OC)C(C(=O)OC)CC3)cc1 (stereo not given)	?	.	3.2µM*	1.1µM*	?	.
CCOCCCNC(=S)N(Cc1ccccc1)Cc1nc2ccccc2c(=O)[nH]1	2%	?	6%	10µM*	-11%	1
COC(=O)/C(=C/Nc1ccccc1)[N+](=O)[O-]	-7%	4%	-13%	-2%[2.33 µM]	-3%	-1
Cc1ccc(C(=O)NC(=S)NCc2ccco2)cc1	-9%	-23%	-9%	45µM*	-8%	3
Fc1ccc(N2CCN(Cc3c[nH]c4ccccc34)CC2)cc1	-21%	-2%	-10%	-10%[59 µM]	4%	-1
O=C(Nc1cc(C(F)(F)F)ccc1N1CCOCC1)c1cccs1	0%	-5%	-9%	20%	6%	-1
O=C1N(Cc2cccnc2)C[C@@H]2C[C@@H](c3ccccc3C#Cc3ccccc3)N3CCC[C@@]123	1%	-9%	-17%	50µM*	1%	0
Cc1[nH]c2ccccc2c1/C=N/Nc1nc2ccccc2[nH]1	?	11%	.	40µM*	-5%	-1
Cc1coc2c(C)c3oc(=O)c(CC(=O)NCc4ccccc4)c(C)c3cc12	6%	.	2%	8%[59 µM]	-4%	.
O=C(CSc1nc2ccc(Cl)cc2[nH]1)Nc1ccc2c(c1)CCC2	?	1%	?	-13%	13µM*	-5
COc1cc(C(=O)N/N=C/c2sc(=O)n(-c3ccccc3)c2Cl)cc(OC)c1OC	-30%	10%	?	-8%[59 µM]	?	2
O=C1CN(C(=O)CSc2nc3ccccc3n2CCc2ccccc2)c2ccccc2N1	?	-17%	?	10µM*	6%	-2
CCc1nnc2n1N=C(c1cccc([N+](=O)[O-])c1)CS2	1%	-4%	-15%	14%[59 µM]	6%	0
O=C(Nc1cccc(F)c1)N1CC2(CCN(C(=O)c3ccco3)CC2)C1	.	-13%	.	1%[12.7 µM]	.	3
CC(=O)C1=C(C)OC(N)=C(C#N)C1c1cc2cccc(C)c2nc1Cl (stereo not given)	-14%	-17%	?	?	-9%	-34*
COc1cc(C(=O)N/C(=C\c2cn(C)c3ccccc23)C(=O)NCCN2CCOCC2)cc(OC)c1OC	.	-8%	.	.	.	.
CCCN1C(=O)/C(=C/c2ccc(C)o2)SC1=Nc1ccc(OCC)cc1	-15%	7.9µM*	?	?	11%	-23
O=[N+]([O-])c1ccc(Cl)c(CN2CCC(O)CC2)c1	-3%	50µM*	-4%	7.9µM*	-4%	1
COc1ccc(OC)c(CNc2ncc(-c3ccc(F)cc3)n2C)c1	.	-26%	.	.	.	-5
SMILES	Tau fluor cs	Sfp PPTase inh	Tau ThT inhib	G9a inh	Tau FP inhib	Coupling enz
Cc1cccc(C(=O)NNC(=O)CCC(=O)Nc2cccc(Cl)c2C)c1	2%	-1%	1%	0%[59 µM]	1%	1
COC(=O)CNC(=O)CNC(=O)c1nn(-c2ccc(OC)c(OC)c2)c(=O)c2ccccc12	.	16%	.	10%	.	-1
C=CCn1c(-c2cc(-c3ccccc3)sc2N)n[nH]c1=S	?	79µM*	?	.	16%	-1
NC(=O)NNc1ncc(C(F)(F)F)cc1Cl	-1%	50µM*	-6%	?	11%	2
Cc1cc(C)c2c(=O)n(CC(=O)NCCCN3CCN(c4ccccc4F)CC3)sc2n1	-24%	4.5µM*	14µM*	1.1µM*	?	4
CN1CCN(/N=C/c2ccc(OCc3ccccc3)cc2)CC1	-12%	2%	?	.	7%	3
COC(=O)c1ccccc1NC1=C/C(=N\S(=O)(=O)c2cccs2)c2ccccc2C1=O	?	18%	?	1.8µM*	-10%	4
Cc1ccc(-c2onc3ccc(C(=O)O)cc23)cc1	.	-8%	.	40µM*	.	10
CCc1noc(-c2ccc(NCc3ccccc3)c([N+](=O)[O-])c2)n1	-16%	.	-3%	-20%[59 µM]	-15%	.
CCOC(=O)N1CCC(Nc2c(NCCCN(CC)c3cccc(C)c3)c(=O)c2=O)CC1	-29%	3%	-1%	50µM*	17%	-1
Cn1cccc1C(=S)N=P(C1CCCCC1)(N1CCOCC1)N1CCOCC1	2%	-28%	1%	8.9µM*	1%	-1
Cc1nc2ccc(NC(=O)COc3ccccc3C)cc2s1	-10%	32µM*	?	45µM*	-2%	-7
NC(=O)C1CCN(C(=O)c2ccc3c(c2)S(=O)(=O)c2ccccc2C3=O)CC1	.	14%	.	-6%[59 µM]	.	0
CN(C(=O)c1ccccc1C(=O)OCC(=O)c1ccc(F)c(F)c1)C1CCCCC1	.	.	.	0%	.	.
COc1ccc2c(c1)c(C(=O)CNc1nc(C)cs1)c(C)n2C	-21%	-7%	?	45µM*	6%	0
N#CCCN(C(=O)COC(=O)c1ccc2ccccc2n1)c1ccccc1	.	.	.	8%[2.33 µM]	.	.
